Compounds with a hit are over-represented: about 3.6% of the library has one in this group of screens.
Mdm2-MdmX inh – inhibitors of human Mdm2-MdmX association, primary screen, cell-based, luminescence, split luciferase, SaOS-2, uHTS; Protein Mdm4 (Homo sapiens) + E3 ubiquitin-protein ligase Mdm2 (Homo sapiens), …; SaOS-2 split-luciferase Mdm2/MdmX complementation; inhibition, % at 8 µM; actives 3% (n = 330,000);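 active = inhibition of at least 50% at 8 µM in the primary screen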
CF NFkB inh – inhibitors of PAF-induced NF-kB signaling, primary screen, cell-based, GFP fluorescence, uHTS | KKLEB NF-kB-GFP reporter, GFP fluorescence overnight | inhibition, % at 5 µM | actives 0.86% (n = 360,000);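 active = at least 50% inhibition at 5 µM, scaled per plate between neutral and stimulator controls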;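 note: PAF is a Pseudomonas aeruginosa culture filtrate used as stimulus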
Peg3 promoter – Peg3 promoter-driven luciferase inhibitors, primary screen, cell-based, HeLa, luciferase luminescence; inhibition, % at 20 µM; actives 1.7% (n = 360,000); HeLa PEG-Prom luciferase reporter, overnight;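 active = inhibition of at least 50% at 20 µM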
KKLEB cytotox – cytotoxicity in KKLEB CF airway cells, primary screen, cytotoxicity control for CF NF-kB inhibitor project, cell-based, uHTS, fluorescence assay plates; activity change (cytotoxicity), % at 5 µM; actives 0.36% (n = 360,000); KKLEB CF airway cells viability, ATPlite luminescence, overnight; stronger effect = lower value; cells stimulated with P. aeruginosa culture filtrate;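 active = corrected activity change at or below -50% at 5 µM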
HSP90 inh – HSP90 inhibitors, primary screen, cell lysate, luminescence | Heat shock protein HSP 90 (rabbit reticulocyte lysate; luciferase refolding) | Rabbit reticulocyte lysate, luciferase refolding luminescence, 3 h | inhibition, % at 5.6 µM | actives 0.91% (n = 290,000);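 active = inhibition above the screen-wide mean plus 3 SD, computed separately per campaign, cut at about 16% in these data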;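 note: inhibitors lower the luminescence because luciferase stays unfolded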
LGR2 antag – inhibitors of bursicon-induced LGR2 CRE-luciferase signal, primary screen, cell-based, HEK293, CRE-luciferase reporter, bursicon stimulation; actives 0.35% (n = 380,000); inhibition, % at 9.99 µM; Drosophila bursicon receptor LGR2 (rickets); AID 720647, 2013; bursicon-stimulated, 4 h;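 active = drop in luminescence signal, shown as inhibition above about 50% in the replicate tests, limit read from the data, passing the limit was not always enough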;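 note: agonist challenge used bursicon conditioned medium at about half maximal strength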
Hits are given with their value; – = inactive; · = not tested or not shown.

SMILES	Mdm2-MdmX inh	CF NFkB inh	Peg3 promoter	KKLEB cytotox	HSP90 inh	LGR2 antag
CCC(c1nnnn1Cc1ccccc1)N1CCC(n2c(=O)[nH]c3ccccc32)CC1 (centres undefined)	·	98.7	75.3	-70.8	·	–
C=CCN1C(=O)/C(=C/c2cccs2)C(=O)NC1=S	·	–	51.1	–	–	–
COC(=O)[C@H]1[C@H](CO)[C@H]2Cn3c(ccc(/C=C/c4ccccc4)c3=O)[C@@H]1N2C(=O)C1CCC1	·	·	·	·	·	–
COC(=O)C[C@H]1CC[C@H]2NC[C@H](O)COC[C@@H]2O1	·	·	·	·	·	–
CCOc1c(Cl)cc(CNCCc2c[nH]c3ccccc23)cc1OC	–	–	59.5	–	–	–
Cc1cccc(N=C2c3cc([N+](=O)[O-])ccc3-c3c2cc([N+](=O)[O-])cc3[N+](=O)[O-])c1	·	–	86.1	–	·	–
COc1ccc(-c2ccc([C@H]3[C@H]4CN(C(=O)Cc5ccccc5)CCCCN4[C@H]3CO)cc2)cc1	·	·	·	·	·	–
O=C(Cc1cccnc1)N1CCCCN2[C@H](CO)[C@@H](c3ccc(C#CC4CCCC4)cc3)[C@H]2C1	·	·	·	·	·	–
CC1=C(N2CC2)C(=O)C(CO)=C(N2CC2)C1=O	·	97.3	100.5	-104.5	·	–
O=C(O)[C@@H]1[C@@H](CO)[C@@H]2Cn3c(ccc(-c4ccccc4)c3=O)[C@H]1N2CC1CCCCC1	·	·	·	·	·	–
CC1=CC2OC3CC4OC(=O)C=CC=CC(=O)OCCC(C)C(O)C(=O)OCC2(CC1O)C4(C)C31CO1 (centres undefined)	·	83.9	100.7	–	·	·
CC(O)C1C=CC=CC(=O)OC2CC3OC4C5OC5(C)CCC4(COC(=O)C4OC4(C)C(O)CO1)C2(C)C31CO1 (centres undefined)	·	83.4	97.4	–	·	101.2
O=C(Cc1ccccc1)N1CC2(C1)[C@H](c1ccccc1)[C@H](CO)N2Cc1cccc(Cl)c1	·	·	·	·	·	–
C[N+](C)(C)CC1CCCC(C[N+](C)(C)C)C1=O (centres undefined)	·	–	83.3	–	·	–
CCN1C(=O)/C(=C/c2ccc(N(CC)CC)cc2OC)C(=O)NC1=S	–	–	90.0	–	–	–
CC(=O)OC1C(=O)OCC23CCC4(C)OC4C2OC2CC(OC(=O)C=CC=CC(=O)OCCC1C)C3(C)C21CO1 (centres undefined)	·	93.0	99.6	-55.1	·	104.6
CCN(CC)S(=O)(=O)c1ccc(NN=C(C#N)C#N)cc1	–	66.9	–	–	–	·
CC(=O)OC1C(O)C(C)OC(OC2C(OC(=O)C3CCC4C(C3)OC3(CC(OC(=O)/C=C/c5ccccc5)C(C)CO3)C43CO3)OC(C)C(O)C2OC(C)=O)C1O (centres undefined)	·	90.3	93.1	–	·	99.2
O=c1[nH]c2ccccc2n1C1CCN(C(CCc2ccccc2)c2nnnn2-c2ccc3c(c2)OCCO3)CC1 (centres undefined)	·	60.5	90.3	-90.3	·	92.2
NC(=O)c1cc([N+](=O)[O-])cc([N+](=O)[O-])c1	·	–	–	–	·	·
O=c1[nH]c2ccccc2n1C1CCN(C(c2ccnc3ccccc23)c2nnnn2-c2ccc3c(c2)OCCO3)CC1 (centres undefined)	·	77.4	61.6	-70.1	·	–
CC(=NNC(=S)N1CC2CCC(CC2)C1)c1nccs1	·	67.1	–	–	·	–
COc1ccc(C(=O)N/N=C/C23CC[C@@H](O)CC2(O)CC[C@@H]2[C@@H]3CCC3(C)C(C4=CC(=O)OC4)CCC23O)cc1 (some centres undefined)	–	–	66.4	–	–	–
CC1(C)CN=C(NCc2ccccc2)S1	·	–	–	–	22.9	–
CN(C)c1ccc(C(=O)N/N=C/C23CC[C@@H](O)CC2(O)CC[C@@H]2[C@@H]3CCC3(C)C(C4=CC(=O)OC4)CCC23O)cc1 (some centres undefined)	–	–	105.4	-52.2	–	–
SMILES	Mdm2-MdmX inh	CF NFkB inh	Peg3 promoter	KKLEB cytotox	HSP90 inh	LGR2 antag
CC=Cc1ccc2n(c1=O)C[C@H]1[C@H](CO)[C@@H](C(=O)OC)[C@@H]2N1C(=O)CC (mixture of isomers)	·	·	·	·	·	–
CCOc1cc(CNCCc2c[nH]c3ccccc23)cc(Cl)c1OCC	–	–	94.9	–	–	–
O=C(Cc1ccccc1)N1CCCCN2[C@H](C1)[C@H](c1ccc(C#Cc3ccccc3)cc1)[C@@H]2CO	·	·	·	·	·	–
CC(C)CC#Cc1ccc([C@@H]2[C@H](CO)N3CCCCN(C(=O)Cc4ccccn4)C[C@@H]23)cc1	·	·	·	·	·	–
Cc1cccc(C(O)(C(=O)O)c2ccccc2)c1 (centres undefined)	·	–	99.8	–	·	–
CCC(c1nnnn1-c1ccc(OC)cc1)N1CCC(n2c(=O)[nH]c3ccccc32)CC1 (centres undefined)	·	–	–	–	·	–
Cc1ccc(N/N=C/c2c(O)n(-c3ccccc3)c(=O)[nH]c2=O)cc1	–	–	–	–	24.0	–
O=C(O)[C@@H]1[C@@H](CO)[C@@H]2Cn3c(ccc(-c4ccncc4)c3=O)[C@H]1N2C(=O)C1CCCC1	·	·	·	·	·	–
COC(=O)[C@@H]1[C@@H](CO)[C@@H]2Cn3c(ccc(-c4ccncc4)c3=O)[C@H]1N2S(=O)(=O)c1ccccc1F	·	·	·	·	·	–
COc1ccc(C#Cc2ccc([C@@H]3[C@@H](CO)N4CCCCN(C(=O)Cc5ccncc5)C[C@@H]34)cc2)cc1	·	·	·	·	·	–
O=C(Cc1ccccn1)N1CCCCN2[C@@H](CO)[C@@H](c3ccc(-c4ccc(F)cc4)cc3)[C@@H]2C1	·	·	·	·	·	–
COc1ccc(CNCCc2c[nH]c3ccccc23)c(OC)c1C	–	–	109.2	–	–	–
O=c1c2ccccc2nc(-c2cccs2)n1-c1ccccc1	–	–	–	–	–	·
CC(=O)N1[C@@H]2c3ccc(-c4cccc(C(=O)N(C)C)c4)c(=O)n3C[C@H]1[C@H](CO)[C@H]2C(=O)O	·	·	·	·	·	–
O=C(Cc1ccccc1)N1CC2(C1)[C@H](c1ccccc1)[C@H](CO)N2Cc1cccc(F)c1	·	·	·	·	·	–
O=[N+]([O-])c1ccc(-[n+]2c(-c3ccccc3)cc(-c3ccccc3)cc2-c2ccccc2)cc1	–	–	–	–	–	–
O=C(Cc1ccccc1)N1CCCCN2[C@H](C1)[C@@H](c1ccc(C#Cc3ccccc3)cc1)[C@@H]2CO	·	·	·	·	·	–
CC12CC[C@H]3[C@@H](CCC4(O)C[C@H](O)CCC34/C=N/NC(=O)c3ccccc3F)C1(O)CCC2C1=CC(=O)OC1 (some centres undefined)	–	–	–	–	–	–

Bioassay records: PubChem, several laboratories
